Measured values: the supplement of paper PMC6555819

The sequences below were run on RARa:RXR (NR concentration 270 nM, RXRa partner concentration 90 nM) (assay: PBM binding z-score (relative to random genomic background probes); higher = stronger binding; sequences stand for … in GC…GCGATTGACAGCGTAGAATGAAGG).
Outline: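 Antibodies against each partner of ligand-free nuclear receptor dimers (one per run) detected binding on custom Agilent 4×180K protein-binding microarrays after 1 h incubation. The double-stranded probes had 34-nt variable regions carrying direct-repeat seeds, single-nucleotide variants, half-site ablations and random human genomic background sequences. Binding z-scores, from regression-normalized fluorescence, use the random background probes as reference.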
Work on TCAGACAGGTGAAGCTAACTCAGGTACGCAGTCG yielded a PBM binding z-score of 0.285.
For TAGCCTTGGTCATGCGGGCCAGTATAGTGTCGGC, the PBM binding z-score was -0.757.
For GTACCAAGGTGAATAGGTCGTTAATGAGTAGGCG, the PBM binding z-score was 1.44.
In the case of GCTTGTAGATCAACGTTAAGAAAGACTAAGCTAA, the PBM binding z-score is reported as -0.0818.
Sequence TCTTGTAGATCAAAGGGTAAGAAAGCCGAAGCCT has a PBM binding z-score of 0.483.
For GCTGATAGGTCAACTGATGGTCAGCTAAAGCTCG, the PBM binding z-score was 4.46.
For CATACAGGGTCAGCTAGGGCAGAGTAGGGACGGC, the PBM binding z-score was 3.11.
For AGTCAAAGTTCAGGACGATGTAACGTAAAGCACG, the PBM binding z-score was 1.78.
In the case of TCTAGTTGGTCACGGTGGTCACACACGACGGGTA, the PBM binding z-score is reported as 0.741.
With CCGACTGGGGCAAGGTTGCCATAACGCACAGCCA the PBM binding z-score was -0.46.
CCTAGCGGGCCAGGGTCACTCAAGCATTTCGCTT showed a PBM binding z-score of 3.38.
With AGAATGAGGTTGTACGTAGATCAGGGAAGAAAGT the PBM binding z-score was 0.411.
For AGAATGAGGTTATACGTACATCAGGGAAGAAAGT, the PBM binding z-score was 1.82.
With TGGAGTAGGTTAGGGGCATTCAGAATGGCGTCGA the PBM binding z-score was 0.932.
Work on CCTACTGGGCCATTCAGAGGCCATTGATCATATG yielded a PBM binding z-score of -0.153.
For ATATGTAGGTTACGGGTCATTCAGGTTGGTTCGC, the PBM binding z-score was 4.07.
TCGAGTAGGTTAGGGGTATTCAGAATGGCGTCGA showed a PBM binding z-score of 0.00419.
In the case of CCTAGTTCGTCAAGGTCACACACGCTATAGGTAC, the PBM binding z-score is reported as 4.97.
TCTTTTAGTTGATTAGGGCAACCGAAACAGCGGA showed a PBM binding z-score of 0.951.
Work on GCTAGCAGGGCATTTGGGTCACTCAATGACGGGC yielded a PBM binding z-score of 1.
With TGAATGAGGTTATAAGATCGGGGAACGTTGCAAA the PBM binding z-score was 1.05.
For CGTCCCAGGTCAGAGAGGTCAGTGAATGCCGAGT, the PBM binding z-score was 4.83.
For CAAACTAGGGCAAAGGTCAAAGTCGAGCCAACCA, the PBM binding z-score was 7.53.
With CGAACTAGGTCATTGACGGGACAGTGAATAGTAA the PBM binding z-score was 1.98.
TCTTGTAGATCAACAGGCGGTTAAGAAAGATCGA gave a PBM binding z-score of 0.363.
Sequence ACTATTAGGTGACTTAGGGCAACCGATACGACGC has a PBM binding z-score of 0.9.
Sequence TCTGCTACGTCAGTTGGTCAGCTAACGAGCTGCC has a PBM binding z-score of -0.819.
CTCGAAAGGTCGTGCTCAAGTGAGTATACCAAAC was tested, and the PBM binding z-score was 3.74.
TAGCCTAGGTCATTCAGGGGCCAGGATAGAAAGC gave a PBM binding z-score of 3.5.
CCTCGGAGGACAACAGGAGGTGAGAGCTGCCAGA gave a PBM binding z-score of -0.183.
ACAGACAGGTGAGTGAAGGTAATTCAGCTGGACG was tested, and the PBM binding z-score was -9.88e-05.
In the case of CTACCAAGGTGAACAAGCTCGTTGATTACTATTC, the PBM binding z-score is reported as 0.251.
Work on TAGCCTAGGTAATGCGGGCCAGTATAGTGTCGGC yielded a PBM binding z-score of -0.925.
In the case of CCTCGGAGGACAAAAGGAGGTCAGAGCTGCCAGA, the PBM binding z-score is reported as 2.45.
GCTTGTAGAGCAAGGTTAAGAAAGACTAAGCTAA showed a PBM binding z-score of 0.613.
Work on TCATATAGGTAAAAGGAGAAAGTCGGTGTGGTAA yielded a PBM binding z-score of 0.571.
TCTAGCAGGCCAGAGGTTCACTCAAGAGGTACGG was tested, and the PBM binding z-score was 0.324.
In the case of TCGAGTAGGTTCGGGGCATTCAGAATGGCGTCGA, the PBM binding z-score is reported as -0.0228.
Work on TCTATTAGTTGATTAGGGCAACCTAAACAGCGGA yielded a PBM binding z-score of 1.11.
ATACCAAAGTGATCGTGAGGTCGTTGATACTAAC gave a PBM binding z-score of 1.59.
